# According to PubChem BioAssay AID456 (Sanford-Burnham Center for Chemical Genomics, 2006):
# The whole screen tested about 10,000 compounds, of which about 25 (0.2%) were called active.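 How the source made its calls: active means top tenth filtered wells with inhibition above zero that passed visual or statistical confirmation; inactive means the rest, including hits rejected on review.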 The list comes from a sample in which actives are over-represented; it also holds similar structures and randomly drawn compounds. Measured potencies and affinities stand elsewhere.
# Test: suppression of endothelial VCAM-1 upregulation – imaging, high-content imaging, pooled HUVEC, TNFa stimulus (AID 456);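 on inhibition: VCAM-1 immunofluorescence minus red nonspecific channel after plate median normalization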
# Details: HUVEC TNFa-induced VCAM-1 surface expression, immunofluorescence imaging;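 compounds screened at 5 µM final in the well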
row,SMILES,inhibition
1,CN(C)S(=O)(=O)c1ccc(C(=O)Nc2ccccc2C(=O)O)cc1,inactive
2,CCN(CC(=O)Nc1ccc(S(N)(=O)=O)cc1)S(=O)(=O)c1cc(C)ccc1OC,inactive
3,Cc1cc2cc(CN(CC3CCCO3)C(=O)c3cnccn3)c(=O)[nH]c2cc1C (stereo unspecified),inactive
4,CCCCC(=NCCO)C1=C(O)C(C(=O)OC)C(C)(C)CC1=O (stereo unspecified),inactive
5,Cn1c(=O)c2c(nc(SCCCO)n2Cc2ccccc2Cl)n(C)c1=O,inactive
6,Cc1ccc(CCSCC(=O)O)cn1,inactive
7,CCOC(=O)Cn1nc(-c2ccc(Cl)cc2)cc1N,inactive
8,CCOC(=O)C1CCCN(C(=O)CNS(=O)(=O)c2ccc(Br)s2)C1 (stereo unspecified),inactive
9,COc1ccc(Br)cc1C1N2CC3(C)CN1CC(C)(C2)C3=O (stereo unspecified),inactive
10,COc1ccc(NC(=O)c2cc(C(C)C)on2)c(OC)c1,inactive
11,CNC(=O)CSc1nnc(-c2cc(C)cc(C)c2)o1,inactive
12,COC(=O)c1cn(C(=O)c2ccc(Br)o2)c2ccccc12,inactive
13,CCOC(=O)c1cccc(NC(=O)CSc2nnc(-c3ccoc3C)n2CCOC)c1,inactive
14,CCOC(=O)c1sc(Nc2nc3c(OC)cccc3s2)nc1C,inactive
15,CCN1C(=O)c2cccc3c(NC(=O)c4ccc5c(c4)OCCO5)ccc1c23,inactive
16,Cc1cc(=O)n2[nH]c(-c3ccc(Cl)cc3)cc2n1,inactive
17,CCOc1ccc2cc(C#N)c(SCC(=O)N3CCC(C)CC3)nc2c1,69.1% (active)
18,COC(=O)c1ccccc1NC(=O)CSc1nc2c(c(=O)n(C)c(=O)n2C)n1C,inactive
19,CC1CCc2nn(CC(=O)NCc3ccc4c(c3)OCO4)cc2C1 (stereo unspecified),inactive
20,COc1ccc(NC(=O)CN(c2cc(C)cc(C)c2)S(=O)(=O)c2c(C)noc2C)cc1OC,inactive
21,COc1cc2c(C)nc(C)c(C#N)c2cc1OC,inactive
22,Cc1cccn2c(=O)c3cc(C#N)c(=NC(=O)c4ccncc4)n(Cc4ccco4)c3nc12,inactive

row,SMILES,inhibition
1,O=C(NCC1CCCO1)c1ccc(C(=O)NCC2CCCO2)cc1 (stereo unspecified),inactive
2,CC1(C)CC(CCNC(=O)c2ccco2)CC(C)(C)N1,inactive
3,Cc1ccc2oc(=O)c3cnn(CC(=O)N4CCCCC4C)c3c2c1 (stereo unspecified),inactive
4,COc1ccc2cc(C(c3nnnn3C(C)(C)C)N3CCc4ccccc4C3)c(=O)[nH]c2c1 (stereo unspecified),inactive
5,Cc1cnc(C(=O)Nc2ccc(N3CCOCC3)cc2)cn1,inactive
6,O=C(CSc1nnnn1Cc1ccccc1)Nc1ccc2c(c1)OCO2,inactive
7,Nc1cc(N)cc(-c2nc3ccccc3o2)c1,inactive
8,CCOC(=O)CN1CC23C=CC(O2)C(C(=O)Nc2ccc(OCC)cc2)C3C1=O (stereo unspecified),inactive
9,CC1(C(=O)NC2CCCCC2)CCC(=O)N1Cc1cccs1 (stereo unspecified),inactive
10,CC(=O)Nc1ccc(Cc2ccncc2)cc1,inactive
11,Cc1cn2c(-c3ccncc3)nnc2s1,inactive
12,c1ccc(Cn2ncc3c2ncn2c(-c4ccncc4)nnc32)cc1,inactive
13,O=C(CSc1nc2ccsc2c(=O)n1NC(=O)c1ccccc1)Nc1nccs1,inactive
14,COc1ccc(-c2nn3c(-c4ccncc4)nnc3s2)cc1OC,inactive
15,O=C(c1cnn2c1NC(c1ccco1)CC2C(F)(F)F)N1CCN(c2cccc(Cl)c2)CC1 (stereo unspecified),inactive
16,CCn1nnc(NC(=O)c2cc3ccccc3o2)n1,inactive
17,Cc1cc(Br)c(S(=O)(=O)n2nnc3ccccc32)cc1C,inactive
18,Cc1ccnc2c(N3C(=O)C4C5C=CC(C5)C4(C)C3=O)cccc12 (stereo unspecified),inactive
19,Cc1ccc(S(=O)(=O)N2CCCC(c3nnc4n3-c3ccccc3SC4)C2)cc1 (stereo unspecified),inactive
20,COc1ccc(C(N)=O)cc1N,inactive
21,CC(=O)OCC(=O)[C@@]1(O)[C@H](C)C[C@H]2[C@@H]3CCC4=CC(=O)C=C[C@]4(C)[C@@]3(F)[C@@H](O)C[C@@]21C,inactive
22,CN(C)CCCN1c2ccccc2Sc2ccc(C(F)(F)F)cc21,inactive

row,SMILES,inhibition
1,COc1cc2c(cc1OC)C(c1cccnc1)CC(=O)N2 (stereo unspecified),inactive
2,N#CCCN(Cc1cccnc1)C(=O)Nc1ccc(Cl)c(Cl)c1,inactive
3,COc1ccc(N2C(=O)CCC(C(=O)N3CCCCC3)C2c2ccc(OC)c(OC)c2)cc1 (stereo unspecified),inactive
4,CCn1c(CSc2nc(C)cc(C)n2)nnc1SCC(=O)Nc1ccccc1,inactive
5,CC(=O)[C@H]1CC[C@H]2[C@@H]3CCC4=CC(=O)CC[C@]4(C)[C@H]3CC[C@]12C,87.1% (inactive)
6,C[C@]12CC[C@H]3[C@@H](CCC4=CC(=O)CC[C@@]43C)[C@@H]1CC[C@@H]2C(=O)CO,72.2% (inactive)
7,C=CCSC1=C(C#N)C(c2ccccc2OCC)CC(=O)N1 (stereo unspecified),inactive
8,O=C(NCc1ccccc1)C1CCCN1S(=O)(=O)c1cccc2cccnc12 (stereo unspecified),inactive
9,CC1Oc2ccccc2N(CC(=O)N(Cc2ccccc2)Cc2ccccn2)C1=O (stereo unspecified),inactive
10,CC(=O)OCC(=O)[C@H]1CC[C@H]2[C@@H]3CCC4=CC(=O)CC[C@]4(C)[C@H]3CC[C@]12C,78.2% (active)
11,Cc1ccc(-c2cc(C(F)F)n3ncc(C(=O)N4CCN(c5ccccn5)CC4)c3n2)cc1,80.5% (active)
12,CS(=O)(=O)N1CCN(c2ccccc2NC(=O)c2ccc(-c3ccc(Cl)cc3Cl)o2)CC1,70.7% (active)
13,COc1ccc(S(=O)(=O)NCC(=O)N(CC(=O)NCC2CCCO2)c2ccccc2C)cc1 (stereo unspecified),inactive
14,COc1ccc(OCC(=O)N2CCN(C(=O)COc3ccc(Br)cc3)CC2)cc1,inactive
15,COc1ccc(S(=O)(=O)Cc2ccc(C(=O)N3CCN(Cc4ccccc4)CC3)o2)cc1,inactive
16,Cc1ccc(Nc2nc(N)nc(CN3CCN(Cc4ccc5c(c4)OCO5)CC3)n2)cc1,inactive
17,O=C(Nc1ccc(N2CCOCC2)c(F)c1)c1ccncc1,inactive
18,CCOc1ccc2ccccc2c1C(=O)N1CCN(c2ccccc2)CC1,inactive
19,C=C(Cl)COC(=O)[C@H]1C2C=CC(C2)C1C(=O)O (stereo partly specified),inactive
20,O=C1c2oc3ccccc3c(=O)c2C(c2ccccn2)N1Cc1ccccc1 (stereo unspecified),inactive
21,CC(C)n1c(=NC(=O)c2ccco2)c(C#N)cc2c(=O)n3ccccc3cc21,78.9% (active)
22,Cc1cc2ncn(C(=O)c3c(-c4ccccc4)noc3C)c2cc1C,inactive
